Experimental findings from PubChem BioAssay (NCI) are described below.

Test systems include SR leukemia; RPMI-8226 leukemia; OVCAR-8 ovarian; OVCAR-5 ovarian; OVCAR-4 ovarian; SK-OV-3 ovarian; IGROV1 ovarian; OVCAR-3 ovarian; HS 578T breast; NCI/ADR-RES ovarian.
What all share (assay): NCI-60 one-dose screen, 48 h (100 = growth as untreated, 0 = no growth, -100 = all killed)
Common to all, as to conditions: 10 µM unless noted

The panel holds about 83,000 compounds, 20% with a hit somewhere; the sample as a whole holds those more often.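 The endpoint reported here, percent growth, reads 100 for growth as untreated, 0 for no net growth and -100 for all cells dead.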 A number with no mark means an inactive call. The source made the active and inactive calls. Rule for the calls: active = growth percent below 10; inactive = the rest.

On to `Cc1cc(Br)c2nsnc2c1[N+](=O)[O-]`, for which the growth in the assay with SR leukemia was 19.2%; in the assay with RPMI-8226 leukemia it was 23.9%; in the assay on OVCAR-8 ovarian, 52.8%; in the assay on OVCAR-5 ovarian, 72.8%; in the assay on OVCAR-4 ovarian, 47.7%; in the assay on SK-OV-3 ovarian, 91.3%. Also, the growth was 27.4% in the assay with IGROV1 ovarian, 57% in the assay on OVCAR-3 ovarian, 47% in the assay with HS 578T breast and 50.5% in the assay on NCI/ADR-RES ovarian.

Turning to `O=C(Nc1ccc(Cl)c(Cl)c1)OCc1ccco1`, the growth is 25.7% in the assay on SR leukemia; 51.3% with RPMI-8226 leukemia; 47.1% in the assay on OVCAR-8 ovarian; 76.5% in the assay with OVCAR-5 ovarian; 64% with OVCAR-4 ovarian; 83.3% in the assay on SK-OV-3 ovarian. Further, the growth is 52.7% in the assay with IGROV1 ovarian, 47% in the assay with OVCAR-3 ovarian, 20.5% in the assay on HS 578T breast and 34.4% in the assay on NCI/ADR-RES ovarian.

As for `Nc1ccc(-c2ccc(N)c(S(=O)(=O)O)c2)cc1S(=O)(=O)O`, the growth was 153% in the assay with SR leukemia; 110% in the assay with RPMI-8226 leukemia; 116% in the assay on OVCAR-8 ovarian; 116% in the assay on OVCAR-5 ovarian; 108% with OVCAR-4 ovarian; 103% in the assay with SK-OV-3 ovarian. Further, the growth in the assay with IGROV1 ovarian is 120%; with OVCAR-3 ovarian, 108%; in the assay with HS 578T breast it was 113%; in the assay on NCI/ADR-RES ovarian it was 114%.

On to `Cc1cc(N/N=C/c2ccccn2)nc2ccccc12`, for which the growth is 11.5% with SR leukemia; 13.7% with RPMI-8226 leukemia; 6.78% (active) in the assay on OVCAR-8 ovarian; 37.9% in the assay on OVCAR-5 ovarian; 16.4% in the assay on OVCAR-4 ovarian; 31.6% in the assay on SK-OV-3 ovarian. The growth with IGROV1 ovarian was 2.45% (active); in the assay on OVCAR-3 ovarian it was 28.6%; with HS 578T breast it was 74.8%; in the assay with NCI/ADR-RES ovarian it was 7.9% (active).

Take `CCCCCCCCCCCC1N=C(N)N=C(N)N1c1cccc(Br)c1` (stereo not given): the growth in the assay on SR leukemia was -29.2% (active); in the assay on RPMI-8226 leukemia it was -40% (active); with OVCAR-8 ovarian, -14.6% (active); in the assay with OVCAR-5 ovarian, -32.8% (active); in the assay on OVCAR-4 ovarian it was 55.4%; in the assay with SK-OV-3 ovarian, 32.6%. Further, the growth is -30.2% (active) in the assay on IGROV1 ovarian, -28.6% (active) in the assay with OVCAR-3 ovarian, 18.9% in the assay with HS 578T breast and 105% in the assay on NCI/ADR-RES ovarian.

As for `S=C1SCN(Cc2cccs2)CN1Cc1cccs1`, the growth in the assay on SR leukemia was 59.3%; with RPMI-8226 leukemia it was 58%; in the assay with OVCAR-8 ovarian, 104%; with OVCAR-5 ovarian, 98.8%; in the assay with OVCAR-4 ovarian, 94.4%; in the assay with SK-OV-3 ovarian it was 108%. For the same compound, the growth in the assay on IGROV1 ovarian was 106%; in the assay on OVCAR-3 ovarian, 111%; in the assay with HS 578T breast it was 91.1%; in the assay with NCI/ADR-RES ovarian, 108%.

For the compound `O=C(Nc1cccc(C(F)(F)F)c1)Oc1ccc(Cl)c2cccnc12`, the growth in the assay with SR leukemia is -1.87% (active); with RPMI-8226 leukemia, -37.9% (active); with OVCAR-8 ovarian it was -11.1% (active); with OVCAR-5 ovarian it was 87.7%; in the assay on OVCAR-4 ovarian it was -0.489% (active); in the assay with SK-OV-3 ovarian, 95.8%. Also, the growth with IGROV1 ovarian was 5.79% (active); with OVCAR-3 ovarian it was -56.3% (active); in the assay on HS 578T breast it was 17.4%; with NCI/ADR-RES ovarian it was 4.64% (active).

As to `COc1ccc(C(Cn2ccnc2)Sc2ccc(Cl)c(Cl)c2)cc1` (stereo not given), the growth in the assay on SR leukemia was 97.4%; in the assay on RPMI-8226 leukemia, 50.7%; with OVCAR-8 ovarian, 91%; in the assay on OVCAR-5 ovarian, 91.3%; in the assay on OVCAR-4 ovarian, 79.6%; in the assay on SK-OV-3 ovarian it was 86.4%. Also, the growth in the assay on IGROV1 ovarian was 59.3%; in the assay with OVCAR-3 ovarian, 89.7%; with HS 578T breast, 112%; in the assay on NCI/ADR-RES ovarian it was 69.1%.

As for `C=C(C(N)=O)C(N)C(=O)O` (stereo not given), the growth with SR leukemia is 83.4%; with RPMI-8226 leukemia it was 104%; with OVCAR-8 ovarian, 108%; with OVCAR-5 ovarian, 113%; in the assay on OVCAR-4 ovarian, 115%; in the assay on SK-OV-3 ovarian, 112%. Further, the growth in the assay with IGROV1 ovarian was 99.8%; in the assay on OVCAR-3 ovarian, 105%; in the assay with HS 578T breast, 114%; with NCI/ADR-RES ovarian, 112%.

Turning to `CC[n+]1ccc(Nc2ccc(NC(=O)c3ccc(Nc4cc[n+](CC)c5ccc([N+](=O)[O-])cc45)cc3)cc2)cc1`, the growth was 75.7% with SR leukemia; 41.9% with RPMI-8226 leukemia; 79% with OVCAR-8 ovarian; 107% in the assay on OVCAR-5 ovarian; 56.8% in the assay with OVCAR-4 ovarian; 84.5% in the assay on SK-OV-3 ovarian. Besides, the growth with IGROV1 ovarian is 115%; with OVCAR-3 ovarian, 91.8%; with HS 578T breast it was 97%; in the assay with NCI/ADR-RES ovarian it was 106%.

On to `CCC(C)(O)Cc1ccc(Cl)cc1` (stereo not given), for which the growth was 101% with SR leukemia; 105% in the assay with RPMI-8226 leukemia; 108% with OVCAR-8 ovarian; 111% with OVCAR-5 ovarian; 103% with OVCAR-4 ovarian; 103% with SK-OV-3 ovarian. Further, the growth in the assay on IGROV1 ovarian was 114%; in the assay on OVCAR-3 ovarian, 114%; in the assay on HS 578T breast it was 108%; with NCI/ADR-RES ovarian, 111%.

As to `Oc1ccc(Cl)cc1C(c1cc(Cl)ccc1O)C(Cl)(Cl)Cl`, the growth was -25.2% (active) with SR leukemia; 11.5% with RPMI-8226 leukemia; 29.6% in the assay with OVCAR-8 ovarian; 8.25% (active) in the assay on OVCAR-5 ovarian; 20.6% in the assay with OVCAR-4 ovarian; 32% in the assay with SK-OV-3 ovarian. In addition, the growth in the assay on IGROV1 ovarian was 56%; in the assay on OVCAR-3 ovarian it was -16.9% (active); in the assay with HS 578T breast, 0.476% (active); in the assay on NCI/ADR-RES ovarian, 4.17% (active).

`S=C(SSC(=S)N1CCOCC1)N1CCOCC1`: the growth in the assay with SR leukemia was 31.4%; in the assay on RPMI-8226 leukemia, 76.9%; with OVCAR-8 ovarian, 96.8%; in the assay on OVCAR-5 ovarian, 106%; with OVCAR-4 ovarian, 65.7%; in the assay on SK-OV-3 ovarian it was 102%. Also, the growth is 29.1% with IGROV1 ovarian, 74.6% with OVCAR-3 ovarian, 97.7% in the assay on HS 578T breast and 106% in the assay on NCI/ADR-RES ovarian.

For `O=C1c2ccccc2Cc2cccc(Cl)c21`, the growth in the assay with SR leukemia is 64.1%; in the assay with RPMI-8226 leukemia it was 106%; with OVCAR-8 ovarian, 108%; in the assay with OVCAR-5 ovarian it was 93.9%; with OVCAR-4 ovarian, 108%; in the assay with SK-OV-3 ovarian, 98%. Further, the growth was 88.7% in the assay on IGROV1 ovarian, 108% in the assay on OVCAR-3 ovarian, 112% in the assay with HS 578T breast and 96% in the assay on NCI/ADR-RES ovarian.

As to `CC(C)c1ccc(Nc2n[nH]c(=S)s2)cc1`, the growth in the assay with SR leukemia was 101%; in the assay on RPMI-8226 leukemia, 108%; with OVCAR-8 ovarian, 102%; in the assay with OVCAR-5 ovarian, 119%; in the assay on OVCAR-4 ovarian, 104%; with SK-OV-3 ovarian, 106%. Also, the growth in the assay with IGROV1 ovarian was 106%; with OVCAR-3 ovarian it was 98.9%; in the assay with HS 578T breast it was 116%; in the assay with NCI/ADR-RES ovarian it was 102%.
